Results from PubChem BioAssay (NCATS).
Several values for one entry are separate records, joined by “and”; a condition that tells them apart may be missing. Equal entries are not always repeated. Records with an inconclusive call do not appear. Activity calls are given as the source filed them. Unless noted, the call rests on the fitted dose curve; in most records, active means well fitted curve in the direction sought with a large enough effect; inconclusive means small, poorly fitted or top-dose-only effect, or another doubt; inactive means no such curve, though single readings can be large; an effect the other way counts as inactive or inconclusive.

Tests used:
[1] = qHTS assay for small molecule agonists of the antioxidant response element (ARE) signaling pathway measured by Nrf2-dependant transcriptional activity (AID 720636; active means well fitted curve in the direction sought with a large enough effect in the repeat runs; an effect the other way counts as inactive or inconclusive; further: % of control where 0% means no effect)
Method in brief: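 Quantitative HTS format in HepG2 cells stably expressing an ARE-luciferase reporter; 16 hr compound treatment at 37 C, luciferase signal detected with ONE-Glo.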

[2] = qHTS assay for small molecule agonists of the antioxidant response element (ARE) signaling pathway measured by Nrf2-dependant transcriptional activity - cell viability counter screen (AID 720653; active means well fitted curve in the direction sought with a large enough effect in the repeat runs; an effect the other way counts as inactive or inconclusive; further: on the % scale 0 is the no-effect control and ±100 the full control effect); conditions: ARE-bla HepG2 viability, CellTiter-Glo ATP luminescence, 16 h; active compounds read low
Method in brief: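 Cytotoxicity counter screen: intracellular ATP quantified by CellTiter-Glo luminescence in the same ARE-bla HepG2 plates, after 16 h compound exposure and a 2 h beta-lactamase substrate step.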

[3] = qHTS Assay for Identifying Gametocytocidal Compounds (AID 743244);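 further: on the % scale 0 is the no-effect control and ±100 the full control effect; actives lower the fluorescent signal which means gametocytes are killed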; conditions: P. falciparum 3D7 stage III-V gametocytes, alamarBlue, 72 h; max response: active compounds read low
Method in brief: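 Compounds are pinned into medium, gametocytes (stage III–V, 3D7, 20,000 cells/well) added, and plates held 72 h at 37 °C in 5% CO2. AlamarBlue follows for 24 h before fluorescence reading.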

[4] = qHTS assay for cell viability of the p53RE-bla HCT-116 cell line (AID 743292); further: on the % scale 0 is the no-effect control and ±100 the full control effect; nearly all actives have a fitted effect of over 55% in size
Method in brief: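 Viability of compound-treated p53RE-bla HCT-116 cells is taken from ATP-dependent luciferase luminescence. Treatment lasts 16 h at 37 C after a 5 h settling period; detection follows 30 min at room temperature.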

[5] = qHTS assay to identify small molecule inhibitors of chordoma cells - UCH-1 (AID 1259355); further: on the % scale 0 is the no-effect control and ±100 the full control effect; nearly all actives have a fitted effect of over 55% in size
Method in brief: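 Seed 800 cells per well; incubate overnight at 37 C, 5% CO2. Add test compounds (15 concentrations), then the auranofin–topoisomerase-agent combination. Incubate 48hr, add CellTiter-Glo, wait 30min, read luminescence.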

[6] = qHTS assay to identify small molecule inhibitors of chordoma cells - UCH-2 (AID 1259356); further: series mostly up to about 46 µM; on the % scale 0 is the no-effect control and ±100 the full control effect
[7] = qHTS assay for small molecule antagonists of the retinoid-related orphan receptor gamma (ROR-gamma) signaling pathway - cell viability counter screen (AID 720652; active means well fitted curve in the direction sought with a large enough effect in the repeat runs; an effect the other way counts as inactive or inconclusive;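 further: CHO reporter cells with doxycycline-induced ROR-gamma expression; series mostly up to about 92 µM; compound exposure lasted 16 hr before ATP read; on the % scale 0 is the no-effect control and ±100 the full control effect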)
Method in brief: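 Counter screen in CHO cells carrying TET-inducible ROR-gamma and an ROR response element-luciferase reporter; cells plated 5 hr, compound pinned, doxycycline added, then 16 hr at 37 C. Viability read as intracellular ATP by CellTiter-Glo luminescence.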

[8] = qHTS assay for cell viability of HEK293 cells (AID 743288); conditions: ATP luminescence (CellTiter-Glo), 18 h; max response: active compounds read low; further: on the % scale 0 is the no-effect control and ±100 the full control effect; nearly all actives have a fitted effect of over 50% in size
Method in brief: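 Environmental chemicals tested in qHTS format against parental HEK293 cells; 18 h treatment, 37 C; read-out ATP luminescence (CellTiter-Glo), 30 min RT development.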

C=CC(C)(O)CC/C=C(\C)CCC=C(C)C (configuration not stated)
inactive: Potency [1] | max response [2] 1.82% | max response [3] -0.0803% | outcome [4] | Potency [5] | Potency [6]

O.O.O.O.O.O.O.O=S(=O)([O-])[O-].[Co+2]
inactive: max response [2] -4.91% | max response [3] 0.797% | outcome [4] | Potency [5] | Potency [6]

OC[C@H]1O[C@@H]2O[C@H]3[C@H](O)[C@@H](O)[C@@H](O[C@H]4[C@H](O)[C@@H](O)[C@@H](O[C@H]5[C@H](O)[C@@H](O)[C@@H](O[C@H]6[C@H](O)[C@@H](O)[C@@H](O[C@H]7[C@H](O)[C@@H](O)[C@@H](O[C@H]1[C@H](O)[C@H]2O)O[C@@H]7CO)O[C@@H]6CO)O[C@@H]5CO)O[C@@H]4CO)O[C@@H]3CO
inactive: outcome [7] | max response [2] -2.78% and 5.87% | max response [3] -7.1% | outcome [4] | Potency [5] | Potency [6]

CCCCC(CC)COS(=O)(=O)O (configuration not stated)
inactive: max response [2] 8.31% | max response [3] -3.23% | outcome [4] | Potency [5] | Potency [6]

C[C@H](CCC(=O)O)[C@H]1CC[C@H]2[C@@H]3[C@H](O)C[C@@H]4C[C@H](O)CC[C@]4(C)[C@H]3C[C@H](O)[C@]12C
inactive: outcome [7] | max response [2] 1.94% | max response [3] -6.23% | outcome [4] | Potency [5] | Potency [6]

COC(=O)c1ccccc1O
inactive: outcome [7] | max response [2] 1.24% and 5.57% | max response [3] 3.79% | outcome [4] | Potency [5] | Potency [6]

c1ccc2ccccc2c1
inactive: Potency [1] | outcome [7] | max response [2] 1.06% and 1.45% | max response [3] 6.18% | outcome [4] | Potency [5] | Potency [6]

CC1=CCC2CC1C2(C)C (configuration not stated)
inactive: outcome [7] | max response [2] -2.11% | max response [3] 3.27% | outcome [4] | Potency [5] | Potency [6]

CC(C)[C@@H]1CC[C@@H](C)C[C@H]1O
inactive: Potency [1] | max response [2] 0.622% | max response [3] 20.4% | outcome [4] | Potency [5] | Potency [6]

CC(C)(C)CC(C)(C)c1ccc(OCCO)cc1
inactive: max response [2] -18% | max response [3] 12.7% | outcome [4] | Potency [5] | Potency [6]

CO
inactive: outcome [7] | max response [2] -2.74% | max response [3] 16% | outcome [4] | Potency [5] | Potency [6]

NCCO/C=C/[C@H](N)C(=O)O
inactive: Potency [1] | max response [2] 6.58% | max response [3] -0.535% | outcome [4] | Potency [5] | Potency [6]

OCCOCCOCCO
inactive: Potency [1] | max response [2] -9.26% and -13.2% | max response [3] -2.42% | max response [8] -2.87% and -1.37% | outcome [4] | Potency [5] | Potency [6]

Cc1ccc(S(=O)(=O)NCl)cc1
inactive: max response [2] -0.456% | max response [3] 4.72% | outcome [4] | Potency [5] | Potency [6]

C=C(C)C1CC=C(C)CC1 (configuration not stated)
inactive: max response [2] -0.676% and -5.86% | max response [3] 0.817% | outcome [4] | Potency [5] | Potency [6]

CCCCO
inactive: outcome [7] | max response [2] -5.18% and -2.26% | max response [3] 4.7% | outcome [4] | Potency [5] | Potency [6]

CC(C)CCCCCCc1ccc(O)cc1
inactive: Potency [1] | max response [2] -6.03% | max response [3] 9.95% | max response [8] -15.7% | outcome [4] | Potency [5] | Potency [6]

O=P(O)(O)O
inactive: outcome [7] | max response [2] -2% | max response [3] -3.37% | outcome [4] | Potency [5] | Potency [6]

CC1=CC(=O)NS(=O)(=O)O1
inactive: outcome [7] | max response [2] 6.07% and 6.81% | max response [3] -2.22% | outcome [4] | Potency [5] | Potency [6]
